PubChem BioAssay (Tox21)
Records with an inconclusive call do not appear. Active and inactive are the calls of the source. The call rests on the fitted dose curve; in most records, active means well fitted curve in the direction sought with a large enough effect in the repeat runs; inconclusive means weak or mixed curves; inactive means no such curve, though single readings can be large; an effect the other way counts as inactive or inconclusive.

Assays:
[1] = A CellTox Green Cytotoxicity Assay to monitor cytotoxicity in HEK293 cells - 32 hour (AID 1224881); further: nearly all actives have a fitted effect of over 40% in size
Procedure, shortened: (§1)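 Fluorescence intensity, read at 0, 8, 16, 24, 32 and 40 h of compound treatment, reflected dye binding to DNA of dead HEK293 cells; compounds (23 nL, DMSO) were added 5 h after plating cells with reagent.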

[2] = A CellTox Green Cytotoxicity Assay to monitor cytotoxicity in HepG2 cells - 0 hour (AID 1224882); further: nearly all actives have a fitted effect of over 35% in size
Procedure, shortened: (§2)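 Using 1536-well format, dye-containing HepG2 suspension was seeded, allowed 5 h at 37 C/5% CO2, dosed by pintool with compounds, positive and negative controls, and imaged for fluorescence across 40 h.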

[3] = A CellTox Green Cytotoxicity Assay to monitor cytotoxicity in HepG2 cells - 32 hour (AID 1224883); further: nearly all actives have a fitted effect of over 50% in size
Procedure, shortened: as §2

[4] = A CellTox Green Cytotoxicity Assay to monitor cytotoxicity in HEK293 cells - 8 hour (AID 1224884); further: nearly all actives have a fitted effect of over 35% in size
Procedure, shortened: as §1

[5] = qHTS RealTime-Glo MT Cell Viability Assay in HepG2 cells - 16 hour (AID 1224885); further: nearly all actives have a fitted effect of over 50% in size
Procedure, shortened: (§3)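 Tox21 10K library screened in qHTS format on HepG2 cells carrying RealTime-Glo reagents. Compounds were added after a 5 h preincubation, and the luminescent signal from continuous culture was measured repeatedly during 40 h treatment.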

[6] = qHTS RealTime-Glo MT Cell Viability Assay in HEK293 cells - 24 hour (AID 1224886); further: top concentration of the series differs between compounds; nearly all actives have a fitted effect of over 50% in size
Procedure, shortened: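 Luminescence generated by NanoLuc from substrate produced by living HEK293 cells served as the viability signal. Each value reflects the reading at its stated time point during continuous 40 h compound exposure at 37 C.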

[7] = qHTS RealTime-Glo MT Cell Viability Assay in HEK293 cells - 8 hour (AID 1224887); further: top concentration of the series differs between compounds; nearly all actives have a fitted effect of over 50% in size
Procedure, shortened: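 Viable HEK293 cells reduce a cell-permeant prosubstrate; the product diffuses out and is consumed by NanoLuc in the medium to give light. Compounds went in after a 5 h incubation and plates were read over the treatment course.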

[8] = A CellTox Green Cytotoxicity Assay to monitor cytotoxicity in HEK293 cells - 16 hour (AID 1224888); further: nearly all actives have a fitted effect of over 35% in size
Procedure, shortened: as §1

[9] = qHTS RealTime-Glo MT Cell Viability Assay in HepG2 cells - 0 hour (AID 1224889); further: nearly all actives have a fitted effect of over 50% in size
Procedure, shortened: as §3
On the % scale 0 is the no-effect control and ±100 the full control effect.

Cn1cnc2c(=O)[nH]c(N)nc21
inactive: Potency [1] | Potency [2] | Potency [3] | Potency [4] | outcome [5] | Potency [6] | Potency [7] | Potency [8] | Potency [9]

C=C(C)C(=O)NCCC[N+](C)(C)C
inactive: Potency [2] | Potency [3] | Potency [4] | outcome [5] | Potency [6] | Potency [7] | Potency [8] | Potency [9]

O=C1OC(=O)c2cc([N+](=O)[O-])ccc21
inactive: Potency [1] | Potency [2] | Potency [4] | outcome [5] | Potency [6] | Potency [7] | Potency [8]

COc1cc(O)cc(O)c1
inactive: Potency [1] | Potency [2] | Potency [4] | outcome [5] | Potency [6] | Potency [7] | Potency [8] | Potency [9]

CCCCCCCCCCCCI
inactive: Potency [1] | Potency [2] | Potency [3] | outcome [5] | Potency [6] | Potency [7] | Potency [8]

COC(=O)C1=C(C)NC(C)=C(C(=O)OCC(C)=O)C1c1ccccc1[N+](=O)[O-] (centres undefined)
inactive: Potency [1] | Potency [2] | Potency [4] | Potency [6] | Potency [7] | Potency [8]

O=C(O)C(O)[C@H](O)[C@@H](O)[C@H](O)[C@H](O)CO (some centres undefined)
inactive: Potency [1] | Potency [3] | Potency [4] | outcome [5] | Potency [6] | Potency [7] | Potency [8] | Potency [9]

CC(C)COC(=O)c1ccccc1O
inactive: Potency [1] | Potency [2] | Potency [3] | Potency [4] | outcome [5] | Potency [6] | Potency [8]

CCN1CCCC1CNC(=O)c1cc(S(N)(=O)=O)ccc1OC (centres undefined)
inactive: Potency [2] | Potency [3] | outcome [5] | Potency [8] | Potency [9]

OC[C@H]1O[C@@H]2O[C@H]3[C@H](O)[C@@H](O)[C@@H](O[C@H]4[C@H](O)[C@@H](O)[C@@H](O[C@H]5[C@H](O)[C@@H](O)[C@@H](O[C@H]6[C@H](O)[C@@H](O)[C@@H](O[C@H]7[C@H](O)[C@@H](O)[C@@H](O[C@H]8[C@H](O)[C@@H](O)[C@@H](O[C@H]9[C@H](O)[C@@H](O)[C@@H](O[C@H]1[C@H](O)[C@H]2O)O[C@@H]9CO)O[C@@H]8CO)O[C@@H]7CO)O[C@@H]6CO)O[C@@H]5CO)O[C@@H]4CO)O[C@@H]3CO
inactive: Potency [2] | Potency [3] | Potency [4] | outcome [5] | Potency [6] | Potency [7] | Potency [8]

CCN(CC)S(=O)(=O)c1ccc(C(=O)O)cc1
inactive: Potency [2] | Potency [3] | outcome [5] | Potency [9]

C=C(C)C1CC=C(C)C(O)C1 (centres undefined)
inactive: Potency [1] | Potency [4] | outcome [5] | Potency [6] | Potency [8] | Potency [9]

O=C(O)c1ccccc1S
inactive: Potency [2] | Potency [3] | outcome [5] | Potency [6] | Potency [8]

CCCOCC(C)OCC(C)O (centres undefined)
inactive: Potency [2] | Potency [3] | Potency [4] | outcome [5] | Potency [6] | Potency [7] | Potency [8] | Potency [9]

C=C(C)[C@H]1CC=C(C)CC1
inactive: Potency [1] | Potency [2] | Potency [3] | Potency [4] | outcome [5] | Potency [6] | Potency [8] | Potency [9]

CCCCOCC(C)OCC(C)O (centres undefined)
inactive: Potency [1] | Potency [2] | Potency [3] | Potency [4] | outcome [5] | Potency [6] | Potency [8] | Potency [9]

CC(C)(C)OC(=O)N1C[C@@H](F)C[C@H]1C(=O)O
inactive: Potency [1] | Potency [2] | Potency [3] | Potency [4] | outcome [5] | Potency [6] | Potency [7] | Potency [8] | Potency [9]

CC(C)(O)Cc1ccccc1
inactive: Potency [1] | Potency [2] | Potency [3] | Potency [4] | outcome [5] | Potency [7] | Potency [8] | Potency [9]

CCCCCCCCCCCCCCCCCCOCC(O)CO (centres undefined)
inactive: Potency [1] | Potency [4] | outcome [5] | Potency [6] | Potency [7] | Potency [8] | Potency [9]

C[C@H](O)C(=O)Nc1c(I)c(C(=O)NC(CO)CO)c(I)c(C(=O)NC(CO)CO)c1I
inactive: Potency [1] | Potency [2] | Potency [3] | Potency [4] | outcome [5] | Potency [6] | Potency [8] | Potency [9]

COc1cccc(Br)c1
inactive: Potency [1] | Potency [4] | outcome [5] | Potency [6] | Potency [7] | Potency [8]

C1COCCO1
inactive: Potency [2] | Potency [3] | Potency [4] | outcome [5] | Potency [6] | Potency [7] | Potency [8] | Potency [9]

OC1OC[C@@H](O)[C@H](O)[C@H]1O (some centres undefined)
inactive: Potency [1] | Potency [3] | Potency [4] | outcome [5] | Potency [6] | Potency [7] | Potency [8] | Potency [9]

COC(=O)[C@H]1[C@H]2C[C@@H]3c4[nH]c5cc(OC)ccc5c4CCN3C[C@H]2C[C@@H](OC(=O)COc2ccc(OC)cc2)[C@@H]1OC
inactive: Potency [1] | Potency [2] | Potency [3] | outcome [5] | Potency [6] | Potency [7] | Potency [8] | Potency [9]

CC12CCC(CC1=O)C2(C)C (centres undefined)
inactive: Potency [2] | Potency [3] | Potency [4] | outcome [5] | Potency [6] | Potency [7] | Potency [8]

CC(C)(C)C(=O)/C=C/c1ccc(Cl)cc1
inactive: Potency [1] | Potency [2] | Potency [4] | outcome [5] | Potency [6] | Potency [7] | Potency [8] | Potency [9]

O=S(=O)(O)c1ccccc1O
inactive: Potency [1] | Potency [3] | Potency [4] | outcome [5] | Potency [6] | Potency [7] | Potency [8]

CCO[Si](CCCN=C=O)(OCC)OCC
inactive: Potency [1] | Potency [2] | Potency [3] | Potency [4] | outcome [5] | Potency [6] | Potency [8] | Potency [9]

C1CCCCCCCCCCC1
inactive: cytotoxicity increase [1] -37.3% [at 15.8 µM] | cytotoxicity [2] -1.21% [at 15.8 µM] | cytotoxicity increase [4] -28.5% [at 15.8 µM] | activity change, negative = cytotoxic [5] -3.94% [at 15.8 µM] | activity change [8] -33.7% [at 15.8 µM, active compounds read high] | activity change, negative = cytotoxicity [9] -19.7% [at 15.8 µM]
